According to PubChem BioAssay:

Experiment: compound effects on multiple myeloma cell viability – MM1S, calcein-AM fluorescence, 48 h, basal, profiling panel (AID 1165); further: test concentration not given here
Conditions: higher = more signal
For `C=CC[C@@H]1C=C[C@H](ON=CC[C@@H]2C=C[C@H](OC(C)=O)[C@@H](COC(C)=O)O2)[C@@H](CO)O1`, the z-score was 0.114.
Work on `C=CC[C@@H]1C=C[C@H](ON=C(C)CCN2CCCc3nc(C)c(C)cc32)[C@@H](CO)O1` yielded a z-score of -2.03.
Molecule `CC(=O)OC[C@H]1O[C@H](CC=NO[C@H](C)c2cn([C@@H]3COC[C@H]3O)nn2)C=C[C@@H]1OC(C)=O` has a z-score of 0.621.
`CC(=O)OC[C@H]1O[C@H](CCON=C(C)CCN2CCCc3nc(C)c(C)cc32)C=C[C@@H]1OC(C)=O` showed a z-score of -1.85.
For `CO[C@H]1COC(=O)[C@H](CCSC)NC(=O)CC=C[C@@H](C)[C@H](OC)COC(=O)[C@@H](OCc2ccccc2)C=C[C@@H]1C`, the z-score was -0.0051.
`CN1CCc2nc(-c3ccccc3)c(-c3ccccc3)cc2C1` showed a z-score of 0.33.
With `CON=C(C)CCN1CCc2nc(-c3ccccc3)c(-c3ccccc3)cc2C1` the z-score was -2.98.
Molecule `CCN1C(=O)[C@H]2[C@@H]3C(=CC[C@H]2C1=O)C(=O)[C@H]1O[C@H]1[C@H]3O` has a z-score of -3.04.
For `CC(C)C(=O)N[C@H]1CCCN1C(=O)C=Cc1ccccc1`, the z-score was -0.903.
Molecule `CCOC(=O)[C@H](CC(C)C)NC(=O)CCC1CC(OC(=O)NCc2ccc3c(c2)OCO3)CC2(CCCC(COC(=O)NCCC(C)C)O2)O1` (some centres not stated) has a z-score of 0.473.
`COC(=O)CC=C[C@@H](C)[C@@H](C=NOC[C@@H](O)COCc1ccco1)NS(=O)(=O)c1ccc(C)cc1` gave a z-score of -0.833.
With `CON=C(C)CCN1CCCCc2nc(C)c(C)cc21` the z-score was -0.254.
With `CC(=O)OC[C@H]1O[C@H](CCON=C(C)C)C=C[C@@H]1OC(C)=O` the z-score was -0.719.
`O=C1CCCC=C1C(O)C1CCCCC1` (configuration not stated) showed a z-score of 0.766.
Work on `COC(=O)CC=C[C@@H](C)[C@@H](C=NOC[C@@H](C)[C@H](OCc1ccccc1)C(C)C)OC` yielded a z-score of -0.18.
For `COC(=O)[C@H](C)NC(=O)CC=C[C@@H](C)[C@@H]1C=C[C@H](O)[C@@H](CO)O1`, the z-score was 0.203.
In the case of `C[C@@H](c1ccccc1)N1C(=O)[C@H]2[C@H]3[C@H](O)[C@H](O)CC(=NOCc4ccccc4)[C@@H]3CC[C@H]2C1=O`, the z-score was 0.67.
In the case of `O=C1[C@H]2[C@H]3[C@H](O)[C@H](O)CC(=NOC[C@@H](O)COCc4ccco4)[C@@H]3CC[C@H]2C(=O)N1Cc1ccc2c(c1)OCO2`, the z-score was 0.477.
`CCCNC(=O)OC[C@H]1O[C@H](CCON=C2C[C@@H](O)[C@@H](O)[C@@H]3[C@@H]4C(=O)N(CC)C(=O)[C@@H]4CC[C@@H]23)C=C[C@@H]1Oc1ccc(OC)cc1` gave a z-score of -1.61.
With `CC(C)CON=C1C[C@@H](O)[C@@H](O)[C@@H]2[C@@H]3C(=O)N(Cc4ccc5c(c4)OCO5)C(=O)[C@@H]3CC[C@@H]12` the z-score was 0.828.
Work on `COc1ccc(COC(=O)NN=C2C[C@@H](O)[C@@H](O)[C@@H]3[C@@H]4C(=O)N([C@@H](C)c5ccccc5)C(=O)[C@@H]4CC[C@@H]23)cc1` yielded a z-score of 0.434.
In the case of `C[C@@H]1CC[C@H]2C(=O)N3[C@@H](CC[C@@H](C)[C@@H]3c3ccc(Br)cc3)C(=O)N2[C@H]1c1ccc(Br)cc1`, the z-score was -2.69.
`CCOC(=O)CCN1C(=O)[C@H]2[C@H]3[C@H](O)[C@H](O)CC(=O)[C@@H]3CC[C@H]2C1=O` showed a z-score of -0.885.
For `COC(=O)[C@H](CCSC)NC(=O)CC=C[C@@H](C)CO`, the z-score was -1.12.
Work on `CCOC(=O)[C@H](Cc1ccccc1)NC(=O)CCC1CC(OC(=O)NCc2cccc3ccccc23)CC2(CCCC(COC(=O)NCCOc3ccccc3)O2)O1` (some centres not stated) yielded a z-score of 0.992.
With `COc1ccc(COC(=O)NN=C2C[C@@H](O)[C@@H](O)[C@@H]3[C@@H]4C(=O)N(c5cccc(Oc6ccccc6)c5)C(=O)[C@@H]4CC[C@H]23)cc1` the z-score was 0.0646.
In the case of `COc1ccc(OC[C@@H]2CC3[C@@H](c4ccc(Br)cc4)[C@H](C)CC[C@H]3C(=O)O2)cc1` (some centres not stated), the z-score was 0.332.
`COC(=O)[C@H](C)NC(=O)CCC1CC(OC(=O)NCc2cccc3ccccc23)CC2(CCCC(COC(=O)NCCc3ccccc3OC)O2)O1` (some centres not stated) gave a z-score of -3.38.
Molecule `COc1ccc(OC[C@@H](CO)OC)cc1` has a z-score of 0.124.
In the case of `COc1ccc(COC(=O)NN=C2C[C@@H](O)[C@@H](O)[C@@H]3[C@@H]4C(=O)N(C[C@@H]5CCCO5)C(=O)[C@@H]4CC[C@@H]23)cc1`, the z-score was -0.657.
`CCOC(=O)[C@H](CC(C)C)NC(=O)CCC1CC(OC(=O)NCc2ccc3c(c2)OCO3)CC2(CCCC(COC(=O)NCCOc3ccccc3)O2)O1` (some centres not stated) showed a z-score of -2.19.
In the case of `C=CC[C@@H]1C=C[C@H](ON=C(C)CCN2CCCCc3nc(C)c(C)cc32)[C@@H](CO)O1`, the z-score was 0.475.
